From ChEMBL document CHEMBL1157539, “Thousands of chemical starting points for antimalarial lead identification” (Nature, 2010)

Key:
Type in all cases: functional
Plasmodium falciparum [1] = assay: GSK_TCMDC: Inhibition of Plasmodium falciparum 3D7 in whole red blood cells, using parasite LDH activity as an index of growth. Test compounds present at 2uM
Plasmodium falciparum [2] = assay: GSK_TCMDC: Inhibition of Plasmodium falciparum Dd2 in whole red blood cells, using parasite LDH activity as an index of growth. Test compounds present at 2uM
HepG2 = assay: GSK_TCMDC: Percent inhibition of human HepG2 cell line. Test compounds present at 10uM.

Row | SMILES | Inhibition (Plasmodium falciparum [1]) | Inhibition (Plasmodium falciparum [2]) | Inhibition (HepG2)
1 | COc1ccc2nccc([C@@H](O)CN3CCC(NCCOc4c(C)cccc4F)CC3)c2c1.O=C(O)C(=O)O | 100% | 95% | 4%
2 | Cc1cc(-c2nc3ccc(C(=O)NCc4ccccc4)cc3n2C2CCN(C(=O)c3ccc(-c4ccccc4)cc3)CC2)ccn1 | 95% | 97% | 36%
3 | Cc1cc(NC(=O)[C@H](CC2CCCCC2)Nc2ccc(C#N)c3ccccc23)ccc1F.O=C(O)C(F)(F)F | 100% | 99% | 21%
4 | CC(Oc1ccc(Cl)cc1)C(=O)Nc1cc(C(F)(F)F)ccc1-n1cncn1 (stereo not given) | 99% | 98% | 0%
5 | Nc1c2c(nc3ccc(NC(=O)c4ccccc4)cc13)CCCC2 | 99% | 8% | 0%
6 | CCCc1cc(OC)c(C[C@@H]2c3cc(O)c(Cl)cc3CCN2C)cc1OC.Cl | 98% | 98% | 3%
7 | Cc1[nH]c(C)c(-c2ccc(OCc3ccc(OC(F)(F)F)cc3)nc2)c(=O)c1Cl | 98% | 96% | 3%
8 | Cl.Oc1ccc(CCNc2nc(NCCCOc3ccccc3-c3ccc(C(F)(F)F)cc3)nc(N3CCNCC3)n2)cc1 | 100% | 49% | 64%
9 | O=C(NC(CCCN1CCC(c2ccccc2)CC1)c1ccc(Cl)c(Cl)c1)c1cc(C(F)(F)F)cc(C(F)(F)F)c1 (stereo not given) | 92% | 87% | 33%
10 | COc1ccccc1CCN(C)CCN1CCC(NC(=O)c2ccc(-c3ccc(C(F)(F)F)cc3)cc2)CC1 | 92% | 15% | 46%
11 | CC(C)CCNC(=O)C1Cc2c([nH]c3cc(Br)ccc23)C2(CCN(Cc3ccccc3)CC2)N1 (stereo not given) | 96% | 45% | 10%
12 | O=C(Nc1cccc(CN2CCCN(Cc3ccc(O)cc3)CC2)c1)c1ccc2ccccc2c1.O=C(O)C(F)(F)F | 100% | 78% | 20%
13 | Cc1cc(N(C)C)nc(Nc2ccc(NC(=O)c3ccccc3C)cc2)n1 | 93% | 16% | 0%
14 | CC1CN(Cc2ccc(-c3ccc(-c4nc5ccccc5[nH]4)cc3)cc2)CC(C)O1.O=C(O)C(F)(F)F (stereo not given) | 98% | 96% | 48%
15 | O=C(Nc1cccc(CN2CCN(Cc3ccc(O)cc3)CC2)c1)c1cccc(C(F)(F)F)c1.O=C(O)C(F)(F)F | 91% | 15% | 21%
16 | Cc1ccc(C(C)C)cc1CON1C(=N)N=C(N)NC1(C)C.Cl | 94% | 92% | 66%
17 | CS(=O)(=O)c1ccc(CCNCc2ccc(-c3cccc(-c4nc5ccccc5[nH]4)c3)cc2)cc1.O=C(O)C(F)(F)F | 100% | 99% | 40%
18 | O=C(NCCN1CCN(S(=O)(=O)c2ccc(OC3CCNCC3)c(Br)c2)CC1)c1ccc(Cl)c(Cl)c1.O=C(O)C(F)(F)F | 89% | 0% | 1%
19 | O=C1C(c2ccccc2)=C(Nc2cc(Cl)cc(Cl)c2)c2ccccc21 | 96% | 94% | 0%
20 | Nc1nccc2ccc(-c3ccc(OCc4ccccc4)cc3)cc12.O=C(O)C(F)(F)F | 100% | 67% | 40%

Row | SMILES | Inhibition (Plasmodium falciparum [1]) | Inhibition (Plasmodium falciparum [2]) | Inhibition (HepG2)
21 | COc1ccc(-c2cc(Nc3nc(-c4cccc(Cl)c4)nc4ccccc34)ccn2)cc1 | 100% | 17% | 3%
22 | CN1CCN(c2cc3c(cc2Cl)CCN3C(=O)Cc2ccc(Cl)c(NC(=O)Nc3cccc(C#N)c3)c2)CC1 | 99% | 40% | 0%
23 | CC(C)c1ccc(CN2CCCCC(NC(=O)c3cc(-c4ccccc4Cl)cs3)C2)cc1.O=C(O)C(F)(F)F (stereo not given) | 100% | 64% | 8%
24 | CC[C@H]1CN2CCc3c([nH]c4ccccc34)[C@@H]2C[C@@H]1CC1c2cc(OC)c(OC)cc2CCN1C.Cl (stereo not given in full) | 85% | 45% | 31%
25 | CC(CNC(=O)C(c1cc2ccccc2o1)N1CCN(C(c2ccccc2)c2ccccc2)CC1)c1ccccc1 (stereo not given) | 99% | 89% | 2%
26 | C=C(C)C1CC=C(CN2CCCC(n3ccc4cc(NC(=O)c5ccco5)ccc43)CC2)CC1 (stereo not given) | 90% | 95% | 13%
27 | O=C(/C=C/c1ccc(Cl)c(Cl)c1)NC1CCN(CCNC(=O)c2cccc(Cl)c2)CC1.O=C(O)C(F)(F)F | 100% | 45% | 22%
28 | Cl.Nc1c2c(nc3ccc(NC(=O)CCCCCCc4ccccc4)cc13)CCCC2 | 100% | 90% | 100%
29 | Cc1cccc2nc(-c3cccc(-c4ccc(NC(=O)NC(C)C)cc4)c3)[nH]c12 | 98% | 44% | 30%
30 | Cl.O=S(=O)(c1ccc(OCc2ccc(Cl)cc2)cc1)c1cc2c(cc1OCc1ccccc1)CCN(C1CCC1)CC2 | 89% | 13% | 17%
31 | COc1c(C2CCN(CCCCNC(=O)c3oc(-c4ccc(Cl)cc4)cc3CO)CC2)ccc2c1CCCC2 | 100% | 95% | 80%
32 | COc1cc(NCCCCNc2ccc(Cl)c(Cl)c2)nc2ccccc12 | 100% | 68% | 22%
33 | CCNc1cc(C)nc(Nc2ccc(C)cc2)n1 | 100% | 85% | 12%
34 | O=C(NC1CCN(Cc2ccccc2)CC1)c1ccc(CNC2CCN(Cc3ccccc3)CC2)cc1.O=C(O)C(F)(F)F | 99% | 58% | 14%
35 | Cc1cc(OCCCN2CCCCC2)ccc1NC(=O)COc1ccc(Cl)cc1C(=O)c1cc(Cl)cc(C#N)c1 | 93% | 16% | 28%
36 | CCC(C)CC(=O)Nc1ccc(OC)c(S(=O)(=O)N[C@@H]2CCN(C#N)C2)c1 (stereo not given in full) | 94% | 77% | 16%
37 | CNC(=O)C1Cc2c([nH]c3cc(Br)ccc23)C2(CCN(CCc3ccccc3)CC2)N1 (stereo not given) | 100% | 31% | 10%
38 | CCCCCN1CCCC(CNS(=O)(=O)c2cccc(C(=O)Nc3ccc(C(F)(F)F)cc3)c2)C1.O=C(O)C(F)(F)F (stereo not given) | 96% | 2% | 27%
39 | CCCCCn1c(Sc2ccc(C#N)c([N+](=O)[O-])c2)nnc1-c1cccc(Cl)c1 | 95% | 75% | 4%
40 | COc1cccc(OC)c1C(=O)N1CCC2(CC1)C(=O)N(CC(=O)NC1CCCCC1)CN2c1ccccc1 | 92% | 91% | 16%

Row | SMILES | Inhibition (Plasmodium falciparum [1]) | Inhibition (Plasmodium falciparum [2]) | Inhibition (HepG2)
41 | COc1cc(-c2ccccc2)ccc1C(=O)Nc1ccc2c(c1)N(C)CCC2 | 85% | 75% | 15%
42 | CN(C)CCN(C)Cc1ccc(-c2ccc3c(Nc4ccc(Oc5ccccc5)cc4)ccnc3c2)o1 | 100% | 100% | 5%
43 | Cc1cccc2nc(-c3ccc(-c4cccc(CN5CCC(CO)CC5)c4)s3)[nH]c12.O=C(O)C(F)(F)F | 99% | 61% | 20%
44 | COc1ccc2[nH]c(C)cc(=NN=Cc3ccc(F)cc3)c2c1 | 100% | 99% | 5%
45 | COc1ccc(-c2cccc(NC(=O)c3ccccc3)c2)cc1CN1CCCN(C)CC1.O=C(O)C(F)(F)F | 98% | 25% | 22%
46 | CC(C)(C)c1nn(-c2ccc(Cl)cc2)c2[nH]c(=O)c(CNCc3ccc4c(c3)OCO4)cc12 | 100% | 98% | 15%
47 | COc1ccc2nccc([C@@H](O)CN3CCC(NC(=O)C(c4ccccc4C)N4CCC(Cc5ccccc5)CC4)CC3)c2c1 (stereo not given in full) | 100% | 97% | 10%
48 | COc1ccc2nccc([C@@H](O)CN3CCC(NC(=O)c4ccc(Cl)c([N+](=O)[O-])c4)CC3)c2c1 | 88% | 43% | 14%
49 | Cl.O=[N+]([O-])c1cccc(-c2nc3cc(C4=NC5CCCCC5N4)ccc3[nH]2)c1 (stereo not given) | 100% | 81% | 4%
50 | NC(=O)c1cc2nc(NC3CCC3)nc(Nc3cccc4[nH]ncc34)c2[nH]1.O=CO | 100% | 62% | 9%
51 | COc1ccc(C2C(C(=O)Nc3ccccc3)=C(C)Nc3c(C(=O)Nc4ccccc4)cnn32)cc1 (stereo not given) | 85% | 66% | 13%
52 | CCc1cc(NCc2ccncc2)nc(Nc2ccc(F)cc2)n1 | 92% | 17% | 8%
53 | Cc1cc(-c2ccc(CNC3Cc4ccccc4C3)cc2)ccc1S(=O)(=O)NCCN1CCCC1.O=C(O)C(F)(F)F | 100% | 73% | 99%
54 | Br.COc1ccc(OCCCON2C(=N)N=C(N)NC2(C)C)cc1 | 97% | 94% | 55%
55 | CCN(CCNc1nc(NCCc2cnc[nH]2)nc(N(CCC#N)Cc2ccccc2)n1)c1cccc(C)c1 | 100% | 92% | 13%
56 | CN(C)c1ccc(-c2csc(C(=O)NC3CCN(CCC(C)(C)C)C3)c2)cc1.O=C(O)C(F)(F)F (stereo not given) | 95% | 36% | 20%
57 | O=C(Nc1ccc2ccccc2n1)c1ccccc1-c1ccccc1 | 90% | 83% | 14%
58 | O=C(Nc1ccc(-c2cccc(-c3nc4cc(F)ccc4[nH]3)c2)cc1)Nc1ccsc1 | 100% | 51% | 34%
59 | Cl.Cn1ccc(-c2cccc(Nc3ccnc4cc(-c5nccs5)ccc34)c2)n1 | 100% | 94% | 39%
60 | COc1ccc(NS(=O)(=O)c2ccc(C(=O)Nc3ccc(OC(F)(F)F)cc3)cc2)cc1N1CCN(CC2CC2)CC1.O=C(O)C(F)(F)F | 89% | 0% | 18%
